Over roughly 68,000 sequences, “fluorescence intensity (a.u.)” has its median near 9,100; the highest 2% begin near 16,000. Only a selection was taken, and the highest values are over-represented in it overall.

OsWRKY34, sequence (Q0JBA9 entry or part of it): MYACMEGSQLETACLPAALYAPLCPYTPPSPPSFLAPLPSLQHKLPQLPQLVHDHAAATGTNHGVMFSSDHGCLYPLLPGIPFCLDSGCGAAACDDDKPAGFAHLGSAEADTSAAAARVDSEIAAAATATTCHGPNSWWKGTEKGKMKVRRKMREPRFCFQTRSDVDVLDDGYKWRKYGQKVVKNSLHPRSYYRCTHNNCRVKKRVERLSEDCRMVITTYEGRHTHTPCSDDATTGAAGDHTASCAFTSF

This assay addresses OsWRKY34 (Oryza sativa, UniProt Q0JBA9 1-250). Nature of the assay: protein-binding microarray (RPBM); PBS, 2% BSA, 51.3 ng/ul salmon testes DNA, 50 uM zinc acetate, 200 nM TF, 25 C, 1 h; high values mean tight binding. The following applies: protein: recombinant; tags: N-terminal polyhistidine and DsRed monomer fusion (pET32a); label: CyDye5-dUTP incorporated in the synthesized complementary strand; 3' TTTTT single-stranded linker to array surface; dsDNA, one strand shown. The procedure, abridged:
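The binding signal for each feature is its fluorescence intensity in arbitrary units. An Axon 4000B scanner was used to read a custom Agilent array that had been made double-stranded with Cy5-dUTP primer extension, blocked with 2% BSA, incubated at 25 °C for 1 h with 200 nM protein in PBS, 2% BSA, salmon testes DNA and 50 µM zinc acetate, and washed. The protein was an N-terminal polyhistidine–DsRed transcription factor fusion from E. coli BL21-CodonPlus, purified on Ni–NTA.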
Turning to “TTTCCTCCGTCCCTGAGCTGTACTCGCGCCAATCAATCATCGGAGTCACCTAGTGCAG”, the binding signal is 9570 fluorescence intensity (a.u.).
Under “TCCCACTCAGCTGTCCGTCCGCCAATCACTGTACTTCTATCGGAGTCACCTAGTGCAG” stands 22000 fluorescence intensity (a.u.).
Consider “AGTAGGTTGTTGGTTTTGTACCTTTGGGCTCTTTGCCTTTCGGAGTCACCTAGTGCAG”, for which the binding signal is 10900 fluorescence intensity (a.u.).
Under “TTTGTGTTGTCTAGACATTTTTTTCTATTTTTCACCTATTCGGAGTCACCTAGTGCAG” stands 9190 fluorescence intensity (a.u.); under “GGACTCCTGATTTCTACTCTATTCCTATTCCACTAGCTTACGGAGTCACCTAGTGCAG”, 14400 fluorescence intensity (a.u.); under “ACTCTATTTAGATATTTTCCCACGCATCCGTCTCCTCCTCCGGAGTCACCTAGTGCAG”, 9420 fluorescence intensity (a.u.).
Take “CCTATTTTTGATGTTCCGGATTTTTTCTTTGCGGCCAAAACGGAGTCACCTAGTGCAG”: the binding signal was 11700 fluorescence intensity (a.u.).
Consider “ACCCCAACGCAACCACTCTTCTCTACTACAATCGTTACTCCGGAGTCACCTAGTGCAG”, for which the binding signal is 9310 fluorescence intensity (a.u.).
Under “CGTCGGTGTGGTATGCTTGTCGCGCGGCGGCGCGGCCGTACGGAGTCACCTAGTGCAG” stands 8790 fluorescence intensity (a.u.); under “TTGGGTGGAGGATTTGGAATTTGACCGGTTGACTTAGGGTCGGAGTCACCTAGTGCAG”, 11900 fluorescence intensity (a.u.).
Regarding “CTGAAGTGAGGGAGGGGAGGAGGTGGTGGTGGTGGGGAAGCGGAGTCACCTAGTGCAG”, the binding signal is 15600 fluorescence intensity (a.u.).
In the case of “TTCACAATGTAAGCCATTCTAGCATTTTCCATATTTATATCGGAGTCACCTAGTGCAG” it was 8240 fluorescence intensity (a.u.).
In the case of “ACACCATTGACTTTTTAATATGTGTTTGACCATTCGTCTTCGGAGTCACCTAGTGCAG”, the binding signal was 19200 fluorescence intensity (a.u.).
In the case of “TCATCTTGCTTTCCCCTTCTTCGCCCACGCGGCCGCGGCCCGGAGTCACCTAGTGCAG” it was 8620 fluorescence intensity (a.u.); in that of “CTCTCCGTGCATCTATATAAACTGGCCCTGATCAATCTCACGGAGTCACCTAGTGCAG”, 9650 fluorescence intensity (a.u.).
In the case of “GTCAAATTTCTGTGCTCCATAAGATCTCTTCTCTTTTTTTCGGAGTCACCTAGTGCAG” it was 16700 fluorescence intensity (a.u.); in that of “GCGCGGCGTTGTTGGGTGTGTTCGTGAATCGGGCGGGATGCGGAGTCACCTAGTGCAG”, 10500 fluorescence intensity (a.u.); in that of “GTAGATGTAGTAGCTAGCTTTTGTTAATTTCAACGTTCCACGGAGTCACCTAGTGCAG”, 8380 fluorescence intensity (a.u.).
In the case of “TTGACACCGTTGACTTTTTAGTACATGTTTGACCGTTCGTCGGAGTCACCTAGTGCAG” it was 41400 fluorescence intensity (a.u.); in that of “GGGCATTGAGTGGTGGGGACGTGTGGGAGGCAGGCGGAGACGGAGTCACCTAGTGCAG”, 9540 fluorescence intensity (a.u.).
As for “TGGGGATGGCGGAGGTTAGCGGCGCGCTTTTTTTTCTATTCGGAGTCACCTAGTGCAG”, the binding signal was 14500 fluorescence intensity (a.u.).
In the case of “CCGAAGCGTCATCGCCGGTGGCCGTATCTTCTGCGTTGACCGGAGTCACCTAGTGCAG” it was 15300 fluorescence intensity (a.u.); in that of “GCCCCATCCACCGCACCACACGTCTCTTTTTTTCGCGACTCGGAGTCACCTAGTGCAG”, 14600 fluorescence intensity (a.u.); in that of “TCTGTATGGTCTACTTGTTTGATTGATTGATAATTTTACACGGAGTCACCTAGTGCAG”, 9240 fluorescence intensity (a.u.).
Regarding “GCCCGGCCCAGTAGATACCACCACCTCACACTCCATTCGCCGGAGTCACCTAGTGCAG”, the binding signal was 9860 fluorescence intensity (a.u.).
In the case of “CACTATCGGCAGTGCAGCCGGCGGCTGGGGCGGGGAGTACCGGAGTCACCTAGTGCAG” it was 9540 fluorescence intensity (a.u.); in that of “CGCTTCCTCGCCGCGCGCGCGCCCGCCATCTCCTCGCCTCCGGAGTCACCTAGTGCAG”, 9350 fluorescence intensity (a.u.); in that of “GTATCGCCAAGGAGGAGAGGGGAGAGGGGTGGAAGAGGAACGGAGTCACCTAGTGCAG”, 11900 fluorescence intensity (a.u.).
Consider “GGGATGGGTAGGGGTGGGTTGTGCTGTATTATACTACACCCGGAGTCACCTAGTGCAG”, for which the binding signal is 19200 fluorescence intensity (a.u.).
On to “CGACTGCAGCTGATCCGGATTCAACACGGACATAGTACACCGGAGTCACCTAGTGCAG”, for which the binding signal is 8550 fluorescence intensity (a.u.).
In the case of “TTAGTACTATTAATTTGGTGGGGTTGGGTGGGTGCTGTAACGGAGTCACCTAGTGCAG” it was 16700 fluorescence intensity (a.u.); in that of “CTCCGTCCTTAAATATTTGACGTCGTTGACTTTTTTAAACCGGAGTCACCTAGTGCAG”, 26000 fluorescence intensity (a.u.); in that of “TCCCTAAATATTTGACGCCATTGACTTTTTTAAACATGTTCGGAGTCACCTAGTGCAG”, 11200 fluorescence intensity (a.u.).
Under “AAACTGGGCCATATCGGTTGGTTTTTGCTCTCTACGTCTCCGGAGTCACCTAGTGCAG” stands 9280 fluorescence intensity (a.u.); under “GCGCTTCTGACCACCACGTGCATTTCCATTTCCCGCTGCACGGAGTCACCTAGTGCAG”, 12700 fluorescence intensity (a.u.).
Under “AACATCTGCCTGCTCACTAAAATGATCTACCGGCTTTTTTCGGAGTCACCTAGTGCAG” stands 8620 fluorescence intensity (a.u.); under “GATTTAGTTTTAGTTTTTGTTTTTTTCCCACTTGGTTCTTCGGAGTCACCTAGTGCAG”, 9450 fluorescence intensity (a.u.).
As to “GCTATACATCTTTCCACTACTTCTCCTCAGCTCGCTTTCCCGGAGTCACCTAGTGCAG”, the binding signal was 8130 fluorescence intensity (a.u.).
In the case of “ATCAAAGTTGCTGGGGTTAATTTGGGTTCTTGGTTGTGAACGGAGTCACCTAGTGCAG” it was 15600 fluorescence intensity (a.u.); in that of “AGCATCCGAATCCGGCCACCTCATCATCTCGCCTCGCTTCCGGAGTCACCTAGTGCAG”, 16900 fluorescence intensity (a.u.); in that of “ACAATTCACAAACGAACCTCTGCTGTTAGCCGCCTCTTTCCGGAGTCACCTAGTGCAG”, 8190 fluorescence intensity (a.u.).
With “CATATTATAAATCATTTGACTTTTTTCATATTCAAAATTTCGGAGTCACCTAGTGCAG”, the binding signal was 9090 fluorescence intensity (a.u.).

The record behind these values is PMC7819943, “Rice protein-binding microarrays: a tool to detect cis-acting elements near promoter regions in rice”.
